According to PubChem BioAssay AID430 (Sanford-Burnham Center for Chemical Genomics, 2006):
Hit rate of the full screen: of about 63,000 compounds, about 1,100 (1.7%) were called active. The entries come from a sample that favours actives as a whole. Entries with a potency or affinity are not part of this list. Unmarked numbers belong to inactive results. No stated cut-off is given here; in the data, active means cytotoxicity above about 50%; inactive means the rest.

assay: HPDE-C7 pancreatic duct cell viability loss – fluorescence, HTS (AID 430); conditions: HPDE-C7 pancreatic duct cells viability, at 10 µM, hits give high values;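 further: cells exposed to compound for 48 hours before viability readout; 0% = vehicle and 100% = reference cytotoxic drug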

| SMILES | cytotoxicity |
| --- | --- |
| OC(Cn1cncn1)c1ccc(Cl)cc1Cl (stereo not drawn) | 1.1% |
| COC(=O)Nc1ccc(NC(C)=O)cc1 | -16% |
| O=C(NCCc1c[nH]c2ccccc12)c1ccc(S(=O)(=O)NCc2ccco2)cc1 | 51.9% (active) |
| Cc1cnc(-c2nnc(N(C)C(=O)C3CCCO3)s2)cn1 (stereo not drawn) | -5.4% |
| COc1cccc(-n2ccnc2SCC(=O)Nc2cc(OC)ccc2OC)c1 | -21% |
| CC(=O)NC(C)C12CC3CC(CC(C(=O)O)(C3)C1)C2 (stereo not drawn) | -6.6% |
| CCCSc1nc2c(c(=O)[nH]c(=O)n2C)n1C | 2.1% |
| OCCSc1nc(-c2cccnc2)nc2ccccc12 | 5.1% |
| O=C(NCc1ccco1)c1cc(-c2ccc(Cl)cc2)on1 | 5.9% |
| CCOC(=O)N1CCN(CC(O)COc2ccccc2C(C)C)CC1 (stereo not drawn) | -6% |
| Cc1onc(-c2ccccc2Cl)c1C(=O)N1CCN=C1SCc1cccnc1 | -11.9% |
| Cc1noc(C)c1S(=O)(=O)Nc1ccc(C(=O)N2CCc3ccccc3C2)cc1 | -2.2% |
| N#Cc1ccsc1NC(=O)CSc1ncn[nH]1 | -0.1% |
| CCOC(=O)N1CCN(c2c(N3CCc4ccccc4C3)c(=O)c2=O)CC1 | -10.2% |
| Cc1c(C(=O)N2CCCC2)oc2c1-c1[nH]ncc1CC2 | 1% |
| CC(C)CSc1nc2c(c(=O)[nH]c(=O)n2C)n1CC(O)COc1cccc2ccccc12 (stereo not drawn) | 68.7% (active) |
| C=C(C)COc1ccc(-c2nc(N)ncc2Oc2ccccc2OCC)c(O)c1 | 7.3% |
| CCCCc1ccc(NC(=O)OC)cc1 | -16.3% |
| CCOc1ccccc1Nc1nnc(SCc2ccc(C(=O)OC)o2)s1 | 58% (active) |
| O=c1oc(-c2cccs2)nc2sc3c(c12)CCCCC3 | 52% (active) |
| COc1ccc2nc(NC(=O)CN(c3ccc(C)cc3)S(=O)(=O)c3c(C)nn(C)c3C)sc2c1 | 10.7% |

| SMILES | cytotoxicity |
| --- | --- |
| C/C(=N\O)c1c(C)c2ccccc2n1C | -0.6% |
| CCCSc1nnc(Sc2nnnn2-c2ccccc2)s1 | 81% (active) |
| C=CCn1c(O)c(C(CC)=NCc2cccnc2)c(=O)[nH]c1=O | -2.2% |
| O=C(NC1CCS(=O)(=O)C1)c1cn(-c2ccccc2)nc1-c1ccccc1 (stereo not drawn) | 59.8% (active) |
| COc1ccc(N2CCN(C(=O)c3ccc(CS(=O)(=O)c4ccc(OC)cc4)o3)CC2)cc1 | -11.6% |
| Cc1cc(Cl)ccc1N=Cc1c(O)n(C)c(=O)n(C)c1=O | -4.4% |
| CCN(CC)CCn1c(OC)cc(=O)[nH]c1=O | -2.5% |
| COc1ccc(Cn2c(C)nc3oc4cc(OC)ccc4c(=O)c3c2=O)cc1 | -21% |
| COc1cccc(C2=NOC(C(=O)NC(C)C)C2)c1 (stereo not drawn) | -3.9% |
| c1ccc2c(c1)CCN(c1ncnc3nc[nH]c13)C2 | -4.2% |
| C(=N\n1cnnc1)/c1cn(-c2cccs2)nc1-c1ccccc1 | -5.7% |
| COc1ccccc1-c1nnc2sc(-c3cc4ccccc4o3)nn12 | 56.2% (active) |
| Cc1cc(N2C(=O)C(=O)/C(=C(/O)c3ccc(F)cc3)C2c2ccc(Cl)cc2)no1 (stereo not drawn) | 34.6% |
| Cc1ccc(S(=O)(=O)Nc2ccc3nc(N)sc3c2)cc1 | -16.3% |
| Oc1ccc(CN2CCN(Cc3ccccc3)CC2)c2cccnc12 | 6.2% |
| CCOc1ccc(C2N(c3cc(Cl)ccc3OC)C(=O)C3CCCN32)cc1OC (stereo not drawn) | -15.6% |
| CCCOc1ccc2ccccc2c1/C=N/n1c(C)nnc1-n1nc(C)cc1C | 41.9% |
| CCOC(=O)c1[nH]c(C)c(C(=O)Nc2ccccc2F)c1C | 43.6% |
| Cc1ccccc1S(=O)(=O)Cc1ccc(C(=O)N2CCN(c3ccc(F)cc3)CC2)o1 | -10% |
| CC(=O)Nc1c2c3c(cccc3n(C)c1=O)C(=O)c1ccccc1-2 | -6.7% |
| CC(C)(C)n1nnnc1C(c1ccc(C#N)cc1)N1CCCC2(CCCCC2)C1 (stereo not drawn) | 2.3% |

| SMILES | cytotoxicity |
| --- | --- |
| CCN(CC(=O)Nc1ccccc1C(=O)OC)S(=O)(=O)c1ccc(OC)cc1 | 1.1% |
| CN(CC(O)COc1ccc(OCC(O)CN(C)C2CCCCC2)cc1)C1CCCCC1 (stereo not drawn) | 7.7% |
| COc1cc2c(C#N)c(N3CCCCC3)nc(N)c2c(N)n1 | 44.8% |
| O=C(c1cc2ccccc2oc1=O)N1CCSC1c1ccco1 (stereo not drawn) | 4.9% |
| CCc1ccc(-c2nc(CN3CCC(C(=O)N4CCN(c5ccccc5)CC4)CC3)c(C)o2)cc1 | 66% (active) |
| CC(=O)N1C(=O)C2(Nc3ccccc3N2)c2ccccc21 | -0.7% |
| Cn1c(=O)c2c(SC3CCCC3)nc(CC(C)(C)C)nc2n(C)c1=O | -9% |
| Cc1cc2c(N=O)c(NO)ccc2[nH]1 | 67% (active) |
| CC(C(=O)N1CCN(c2ccccc2)CC1)N1C(=O)C2CC=CCC2C1=O (stereo not drawn) | -2.6% |
| COc1ccc2[nH]c(=O)c(CN(Cc3nnnn3Cc3ccc(F)cc3)CC3CCCO3)cc2c1 (stereo not drawn) | -39.9% |
| COc1ccc(CCN2C(=O)c3[nH]nc(-c4ccccc4O)c3C2c2cccc(O)c2)cc1OC (stereo not drawn) | 66% (active) |
| CC1CCCCN1C(=O)CSc1nnc(-c2ccco2)n1CC1CCCO1 (stereo not drawn) | 3.9% |
| O=C(c1cccc2ccccc12)N1CCN(CC2CC=CCC2)CC1 (stereo not drawn) | -22% |
| CCc1cc2c(=O)c(-c3ccc4c(c3)OCCO4)coc2cc1OC(=O)c1ccco1 | 56.6% (active) |
| CCOC(=O)c1[nH]c2c(c1C)C(=O)CC(c1ccc(OCC)c(OC)c1)C2 (stereo not drawn) | -5% |
| CCOc1cc(C#N)c(NC(=O)c2ccnn2C)cc1OCC | 23.5% |
| CCOC(=O)c1c(C)nn(Cc2ccccc2)c1N | -1.6% |
| COc1cc(OC)cc(C(=O)N2CCC(n3c(C)nc4cc(F)ccc43)CC2)c1 | 3% |
| N=c1c2c(n(Cc3ccc(Cl)cc3)c3c1CCC3)CCC2 | 34% |
| Cn1c(OCc2cccnc2)nc2c1c(=O)n(Cc1ccccc1)c(=O)n2C | 25% |
| O=C(Nc1cccnc1)c1ccc(Cl)c(S(=O)(=O)N2CCCCCC2)c1 | 12.4% |
